Screening results from PubChem BioAssay.
An excerpt weighted towards active compounds, which were near 21% of everything screened.
Cycloheximide cs = counter-screen hit for Shiga toxin inhibitors, cycloheximide; max response, %; AID 2314; 300,000 compounds, 12% hits; cell reporter, cycloheximide protein synthesis inhibition counterscreen; in the data active = max response mostly above about 13%, no sharp cut-off; inactive = mostly below about 14%; note: read at 38.3 µM for the half of the compounds with a filed dose
Pf growth 48h = P. falciparum growth inhibition at 48 hours (one generation). P. falciparum luciferase growth in erythrocytes, 48 h. 310,000 compounds, 5.9% hits. Potency, µM (series often up to 28.7 µM), most hits filed as inhibitors; active = well fitted inhibition curve with a large enough effect; inconclusive = small, poorly fitted or top-dose-only effect, or another doubt; inactive = no such curve, though single readings can be large or run the other way
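Luciferase-expressing P. falciparum in infected erythrocytes (2% hematocrit, 0.1% parasitemia final) in RPMI 1640/0.5% Albumax were exposed to compound for 48 hours at 37 C, 5% CO2; growth read as luminescence.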
Pf growth 96h = P. falciparum growth inhibition at 96 hours; P. falciparum luciferase reporter growth, 96 h; Potency, µM (series often up to 28.7 µM), usual class: inhibitors; 320,000 compounds, 6.9% hits; AID 504834; active = well fitted inhibition curve with a large enough effect; inconclusive = small, poorly fitted or top-dose-only effect, or another doubt; inactive = no such curve, though single readings can be large or run the other way
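Cell-based qHTS: luciferase-tagged P. falciparum in erythrocytes (2% hematocrit, 0.05% parasitemia final) incubated with compounds for 96 hours, 37 C, 5% CO2; luciferase detection reagent then added and luminescence measured.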
Shiga toxin inh = inhibitors of Shiga toxin in Vero cells. 290,000 compounds, 9.2% hits. Vero cells, Shiga toxin protein synthesis inhibition reporter. inhibition, % at 38.7 µM; in the data active = inhibition mostly above about 28%, no sharp cut-off; inactive = mostly below about 43%
SARS PLpro yeast = SARS-CoV PLP inhibition in yeast; S. cerevisiae expressing SARS-CoV PLpro, growth rescue; Potency, µM (top dose mostly 32.9 µM), most hits filed as activators; 330,000 compounds, 0.19% hits; AID 485353; note: nearly all actives have a fitted effect of over 55% in size
NS1 function inh = blocks influenza NS1 protein function. Potency, µM (series often up to 46.1 µM). 270,000 compounds, 0.4% hits; note: actives are rising curves; nearly all actives have a fitted effect of over 50% in size
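Read-out: OD600 growth recovery of NS1-expressing budding yeast. Cells grown overnight at 30C in -URA glucose medium, washed, resuspended and diluted 1:100 in 2% galactose assay medium, pH 6.0. Same strain lacking NS1 served as positive control.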
Of the large screens only hits and unclear results are named; the others gave an inactive call. Unless noted, calls come from the whole dose curve.

CCOc1cc(C2/C(=C(/O)c3ccc(OC(C)C)cc3)C(=O)C(=O)N2CCCOC)ccc1O (configuration not stated)	Cycloheximide cs 48, Shiga toxin inh 87
O=c1cc(CN2CCN(Cc3ccccc3)CC2)c2ccc(O)cc2o1	Pf growth 48h inconclusive, Pf growth 96h inconclusive
O=C(CSc1nc2[nH]ncc2c(=O)n1-c1ccccc1Br)NCc1ccco1	Pf growth 48h 12µM, NS1 function inh inconclusive
COC(=O)c1[nH]c2ccccc2c1Sc1ccccc1	none
COc1cc(/C=C(\C#N)c2nc3ccccc3s2)cc([N+](=O)[O-])c1O	Pf growth 96h 9.3µM (no result: NS1 function inh)
Cc1ccc(NC(=O)NCc2cccn2C)cc1C	Cycloheximide cs 18, Shiga toxin inh 59
CC(C)(C)NC(=O)CN(C(=O)C1CSC(=O)C1)c1ccc2c(c1)OCCO2 (configuration not stated)	Cycloheximide cs 36, Shiga toxin inh 34
CCOC(=O)[C@@H]1[C@H]2COc3cc(OC)ccc3[C@H]2N2C(=O)N(c3ccc(C)cc3)C(=O)[C@@]12C	Pf growth 48h inconclusive, Pf growth 96h inconclusive
Cc1cc(NC(=O)Cc2csc(-c3ccccc3)n2)ccc1Br	none
Cc1ccc(S(=O)(=O)c2cc3c(=O)n4ccccc4nc3n(CCc3ccccc3)c2=N)cc1	Pf growth 48h 2.08µM
CC(=O)OC(C(=O)NC1CCCCC1)c1ccc(Cl)c(Cl)c1 (configuration not stated)	Pf growth 48h inconclusive
CCOC(=O)C1(CCc2ccccc2)CCN(Cc2ccc3c(c2)OCCO3)CC1	Pf growth 96h 10.4µM
O=C(c1ccc(CS(=O)(=O)Cc2ccccc2)cc1)N1CCCCC1	Pf growth 96h inconclusive
CC(C)Cn1c(=O)[nH]c(=O)c2c(C(F)(F)F)cc(-c3ccccc3)nc21	Pf growth 48h inconclusive, Pf growth 96h 8.3µM
C=CCn1c(SCC(=O)NCC)nc2sc3c(c2c1=O)CCC3	Pf growth 48h 7.4µM, Pf growth 96h inconclusive
Cc1ccc(NC(=O)c2ccc(N/N=C/c3cccc(O)c3)c([N+](=O)[O-])c2)cc1	Pf growth 48h inconclusive, Pf growth 96h 5.2µM
COc1ccc(-c2[nH]ncc2/C=N\NC(=O)c2ccc(Br)o2)cc1OC	Cycloheximide cs 19, Shiga toxin inh 34
c1ccc(C[N+]23CN4CN(CN(C4)C2)C3)cc1	none (no result: Cycloheximide cs, Pf growth 48h, Pf growth 96h, Shiga toxin inh, SARS PLpro yeast)
Cc1ccc(N(CC(=O)Nc2ccc3c(c2)OCCO3)S(=O)(=O)c2c(C)noc2C)cc1	SARS PLpro yeast inconclusive
C#CCOCCOCCOCCNc1nc(N2CCN(C(=O)[C@H]([C@@H](C)CC)n3cc([C@@H](N)Cc4ccc(O)cc4)nn3)CC2)nc(N2CCN(C(=O)[C@H](Cc3ccc(O)cc3)n3cc([C@@H](N)CC(C)C)nn3)CC2)n1	Pf growth 48h 4.65µM, Pf growth 96h inconclusive
O=C(CSc1nc2ccccc2o1)Nc1ccc(N2CCOCC2)c(Cl)c1	Cycloheximide cs 53, Shiga toxin inh 81 (no result: Pf growth 96h)
Cc1ccccc1OCC(O)Cn1c(=N)n(Cc2ccccc2)c2ccccc21 (configuration not stated)	Pf growth 48h inconclusive
Cc1ccc(C)c(OCC(=O)Nc2ccncc2)c1	none (no result: Shiga toxin inh)
O=S(=O)(Nc1ccc2oc(-c3ccccc3)nc2c1)c1ccccc1	Cycloheximide cs 31 (no result: Pf growth 96h)
O=C(CSc1nnnn1-c1ccc(F)cc1F)Nc1ccccc1F	none
CCN1C(=O)[C@H]2[C@@H](c3ccc(SC4CCCCC4)cc3)N[C@@](CC(C)C)(C(=O)OC)[C@H]2C1=O	Pf growth 48h 12µM, Pf growth 96h 2.9µM (no result: Cycloheximide cs, Shiga toxin inh, NS1 function inh)
COc1ccc(CCNS(=O)(=O)c2ccc(-c3ccc(=O)[nH]n3)o2)cc1OC	Pf growth 96h inconclusive
CC(c1ccco1)N(C(=O)COc1ccc(Cl)cc1)c1ccccn1 (configuration not stated)	Cycloheximide cs 39.1, Shiga toxin inh 134.6
CCOC(=O)c1c(NC(=S)NC)sc2c1CC(C)(C)SC2	Pf growth 48h 4.1µM
Brc1ccc2[nH]c3c(N4CCc5ccccc5C4)ncnc3c2c1	Cycloheximide cs 49, Pf growth 48h 1.7µM, Shiga toxin inh 72 (no result: Pf growth 96h)
CCOc1cc(C(=O)N(C)CC(=O)Nc2cccc(F)c2)ccc1OCC(=O)N1CCOCC1	Pf growth 48h inconclusive (no result: Cycloheximide cs, Shiga toxin inh, NS1 function inh)
Nc1ccnn1Cc1ccncc1	none
COc1ccc(/C=C/C(=O)Nc2ccccc2C(=O)O)cc1	none (no result: NS1 function inh)
COc1ccc(C(=O)N2CCC(N3CCN(c4ccccc4)CC3)CC2)cc1OC	none
C[C@@]12CC[C@H]3[C@H](CCC4=CC(=O)CC[C@H]43)[C@H]1CC[C@H]2OC1(O)C(=O)c2ccccc2C1=O	none (no result: Cycloheximide cs, Pf growth 48h, Pf growth 96h, Shiga toxin inh, SARS PLpro yeast)
Cc1ccc2nc(Cl)c(/C=N/NC(=O)[C@H]3C[C@@H]3c3ccccc3)cc2c1	Pf growth 48h inconclusive, Pf growth 96h 2.1µM
O=C(NC(=S)Nc1ccc(Cl)cn1)C12CC3CC(CC(C3)C1)C2	Cycloheximide cs 14.9, Pf growth 96h inconclusive (no result: NS1 function inh)
CC1(C)C2CC=C(/C=N/NC(=O)c3ccccc3O)C1C2 (configuration not stated)	Shiga toxin inh 36
CCOCCn1cnc2sc(C(=O)NCC(=O)OCC)c(C)c2c1=O	Cycloheximide cs 23, Shiga toxin inh 32
C=CCN=C1SC(C)(C)C(=O)N1S(=O)(=O)c1ccc(C)cc1	none (no result: NS1 function inh)
COc1ccc(/C=N/Nc2cc(C)nc3ccccc23)cc1	Pf growth 48h 0.74µM
CN(Cc1cnccn1)Cc1nc(Cc2ccccc2Cl)no1	none
CCCCN1C(=O)C(O)=C(C(C)=O)C1c1ccccc1[N+](=O)[O-] (configuration not stated)	none
Cn1nc([N+](=O)[O-])nc1Oc1ccccc1F	Pf growth 96h 13.1µM
Cc1ccc(-c2ncccc2OC(=O)C23CC4CC(CC(C4)C2)C3)cc1	Pf growth 48h inconclusive, Pf growth 96h 9.28µM
COCCNC(=S)Nc1ccc2nc(N3CCCC3)cc(C)c2c1	Pf growth 48h inconclusive, Pf growth 96h inconclusive
O=C(NCCCn1ccnc1)c1cc(C2CC2)on1	Pf growth 96h 10µM
O=C(c1ccc(COc2ccccc2Br)cc1)N1CCCCCC1	Cycloheximide cs 31, Pf growth 48h inconclusive, Shiga toxin inh 60
O=C(NCCN1CCOCC1)c1cc([N+](=O)[O-])cc([N+](=O)[O-])c1	none (no result: Shiga toxin inh)
CC(NC(=S)Nc1c(Br)cccc1OC(F)F)C(C)(C)C (configuration not stated)	Pf growth 48h inconclusive, Pf growth 96h inconclusive, SARS PLpro yeast inconclusive
COc1ccc(-c2cc(=O)c3c(OC)c(OC)c(OC)cc3o2)cc1OC	none (no result: Pf growth 48h, Pf growth 96h, SARS PLpro yeast, NS1 function inh)
Cc1ccc2c(c1)NC(=O)C(CC(=O)NCCN(C)C)O2 (configuration not stated)	Pf growth 96h 1.65µM (no result: Pf growth 48h)
Cc1cc(O)c(C(=O)/C=C/c2ccc(C(C)C)cc2)c(=O)o1	Cycloheximide cs 53, Shiga toxin inh 66
Cc1cc(C(=O)O)ccc1-n1c(C)cc(/C=C(/C#N)C(=O)Nc2ccccc2)c1C	Pf growth 48h inconclusive
CN(C)c1ccc(/C=C2\SC(=S)N(Nc3ncc(C(F)(F)F)cc3Cl)C2=O)cc1	none
COC(=O)c1ccc(NC(=O)CN2CCN(S(=O)(=O)c3ccc(Br)cc3)CC2)cc1	Pf growth 96h 9.28µM
NCCCC[C@H]1CNC(=O)C(=O)N1CCC12CC3CC(CC(C3)C1)C2	Pf growth 48h 12µM, Pf growth 96h 7.4µM
